Results filed as inconclusive are left out. Calls of active or inactive are those of the source. Unless noted, the call rests on the fitted dose curve; in most records, active means well fitted curve in the direction sought with a large enough effect; inconclusive means small, poorly fitted or top-dose-only effect, or another doubt; inactive means no such curve, though single readings can be large; an effect the other way counts as inactive or inconclusive.
What was measured:
[1] = target: Lysosomal acid glucosylceramidase (Homo sapiens) (UniProt P04062); test: Glucocerebrosidase-p2 (AID 348; in the data active means potency below about 10 µM; further: potency means the concentration at half of the fitted maximal effect); conditions: purified GBA, blue fluorogenic substrate, 40 min
Chain of Lysosomal acid glucosylceramidase (Homo sapiens) (P04062 whole entry, looked up): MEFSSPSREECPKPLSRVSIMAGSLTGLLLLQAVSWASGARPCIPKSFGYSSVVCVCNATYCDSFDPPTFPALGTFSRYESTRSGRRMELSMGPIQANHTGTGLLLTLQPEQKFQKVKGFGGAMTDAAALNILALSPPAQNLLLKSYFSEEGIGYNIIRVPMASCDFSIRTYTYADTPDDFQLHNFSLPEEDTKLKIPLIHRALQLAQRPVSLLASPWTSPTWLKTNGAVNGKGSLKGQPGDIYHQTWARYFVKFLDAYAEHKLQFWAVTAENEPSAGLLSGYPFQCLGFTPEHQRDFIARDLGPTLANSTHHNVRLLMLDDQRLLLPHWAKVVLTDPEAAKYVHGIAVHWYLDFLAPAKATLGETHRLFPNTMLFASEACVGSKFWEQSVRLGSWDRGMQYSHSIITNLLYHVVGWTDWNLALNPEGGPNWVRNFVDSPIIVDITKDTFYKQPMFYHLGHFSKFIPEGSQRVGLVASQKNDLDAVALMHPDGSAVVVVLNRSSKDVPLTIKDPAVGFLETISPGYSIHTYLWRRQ
Outline: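 Compounds titrated from 0.6 nM upwards against 0.2 nM enzyme in pH 5.9 citric acid/KH2PO4, taurocholate, tween-20; blue fluorogenic substrate 80 uM, 40 min room temperature, stopped and read Ex 365/Em 440 for AC50.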

[2] = target: Cytochrome P450 1A2 (Homo sapiens) (UniProt P05177); test: p450-cyp1a2 (AID 410; calls by dose curve; further: potency means the concentration at half of the fitted maximal effect;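 on activity change, negative = inhibition: -100% = full effect of reference inhibitor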); conditions: recombinant CYP1A2, luciferin-ME demethylation, luminescence; series mostly up to 57 µM
Chain of Cytochrome P450 1A2 (Homo sapiens) (P05177 whole entry, looked up): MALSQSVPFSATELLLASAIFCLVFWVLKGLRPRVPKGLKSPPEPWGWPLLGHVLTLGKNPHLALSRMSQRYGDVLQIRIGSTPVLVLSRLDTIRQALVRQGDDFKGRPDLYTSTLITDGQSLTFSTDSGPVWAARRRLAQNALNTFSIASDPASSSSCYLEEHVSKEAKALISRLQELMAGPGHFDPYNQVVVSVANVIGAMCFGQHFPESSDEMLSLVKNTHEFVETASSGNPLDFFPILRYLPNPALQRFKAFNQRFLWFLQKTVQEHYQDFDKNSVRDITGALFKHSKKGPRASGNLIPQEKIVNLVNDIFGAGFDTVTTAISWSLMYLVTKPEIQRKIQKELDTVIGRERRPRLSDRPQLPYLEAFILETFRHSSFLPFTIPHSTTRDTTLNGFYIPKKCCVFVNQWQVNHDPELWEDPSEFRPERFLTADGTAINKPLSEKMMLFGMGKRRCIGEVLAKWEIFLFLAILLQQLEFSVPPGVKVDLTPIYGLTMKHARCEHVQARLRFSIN
Outline: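 Luminescent readout of luciferin formed from Luciferin-ME by human CYP1A2; data normalized against complete inhibition by 57 uM furafylline. Enzyme 20nM, substrate 100uM at Km, 100mM KPO4 buffer, 60 min reaction at room temperature.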

[3] = target: Glucocorticoid receptor (Homo sapiens) (UniProt P04150); test: GR-GFP Redistribution (AID 450;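 active means compounds whose dose series gives a full or clear partial fitted curve of increased nuclear translocation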; further: potency means the concentration at half of the fitted maximal effect); conditions: U2OS GR-GFP nuclear translocation, laser cytometry, 2 h
Chain of Glucocorticoid receptor (Homo sapiens) (P04150 whole entry, looked up, the tested form may be a part): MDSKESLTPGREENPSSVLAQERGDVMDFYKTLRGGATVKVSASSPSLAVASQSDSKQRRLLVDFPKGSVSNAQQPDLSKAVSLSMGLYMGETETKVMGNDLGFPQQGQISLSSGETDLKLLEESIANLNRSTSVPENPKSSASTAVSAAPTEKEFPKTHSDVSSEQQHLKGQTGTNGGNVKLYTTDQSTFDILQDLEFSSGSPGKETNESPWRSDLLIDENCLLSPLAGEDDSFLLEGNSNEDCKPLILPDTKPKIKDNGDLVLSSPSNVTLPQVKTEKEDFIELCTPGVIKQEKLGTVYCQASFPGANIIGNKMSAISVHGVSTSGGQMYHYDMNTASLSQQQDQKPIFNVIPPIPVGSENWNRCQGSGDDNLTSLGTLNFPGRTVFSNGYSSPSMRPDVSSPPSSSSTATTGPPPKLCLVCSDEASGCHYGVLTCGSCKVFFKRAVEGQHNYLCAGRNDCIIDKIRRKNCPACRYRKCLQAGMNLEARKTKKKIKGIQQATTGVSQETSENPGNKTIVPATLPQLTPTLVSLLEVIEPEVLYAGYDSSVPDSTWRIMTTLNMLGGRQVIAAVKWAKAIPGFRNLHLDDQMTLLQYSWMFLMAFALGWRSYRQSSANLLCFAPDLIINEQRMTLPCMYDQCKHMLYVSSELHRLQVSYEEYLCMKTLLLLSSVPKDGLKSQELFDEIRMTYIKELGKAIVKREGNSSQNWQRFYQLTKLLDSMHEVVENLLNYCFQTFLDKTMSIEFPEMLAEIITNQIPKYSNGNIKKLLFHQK

[4] = target: Glucocorticoid receptor (Homo sapiens) (UniProt P04150); test: GR-EFC Redistribution (AID 451; calls by dose curve; further: potency means the concentration at half of the fitted maximal effect); conditions: CHO-K1 GR-EFC translocation, beta-gal luminescence, 2 h
Outline: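 CHO-K1 cells stably expressing nuclear-localized β-gal enzyme acceptor and GR fused C-terminally to the enzyme donor fragment; ligand-driven nuclear translocation restores β-gal by complementation. Compounds titrated up to 46 uM final, 2 h at 37 °C; luminescence read.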

[5] = target: Mitogen-activated protein kinase 10 (Mus musculus) (UniProt Q61831); test: JNK3 AlphaScreen Assay (AID 530; active means well fitted curve in either direction with a large enough effect, not every such curve was filed as active;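 further: kinase came from lysate of stimulated human HepG2 cells; signal reports phosphorylation of biotinylated GST-cJun 1-79 at Ser73 with 10 µM ATP; on the % scale 0 is the no-effect control and ±100 the full control effect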); conditions: JNK3 lysate, c-Jun phosphorylation; series mostly up to 57.1 µM
Outline: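 Inhibitors reduce antibody binding to phosphorylated biotin-cJun, lowering AlphaScreen luminescence. Lysates from HepG2 cells pre-activated by IL-1beta plus TNF-alpha supplied JNK3; compounds were titrated.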

[6] = target: Cytochrome P450 3A4 (Homo sapiens) (UniProt P08684); test: qHTS Assay for Activators of Cytochrome P450 3A4 (AID 885); conditions: recombinant CYP3A4, Luciferin-PPXE luminescence, 60 min; series mostly up to 57.1 µM; further: nearly all actives have a fitted effect of over 65% in size
Chain of Cytochrome P450 3A4 (Homo sapiens) (P08684 whole entry, looked up): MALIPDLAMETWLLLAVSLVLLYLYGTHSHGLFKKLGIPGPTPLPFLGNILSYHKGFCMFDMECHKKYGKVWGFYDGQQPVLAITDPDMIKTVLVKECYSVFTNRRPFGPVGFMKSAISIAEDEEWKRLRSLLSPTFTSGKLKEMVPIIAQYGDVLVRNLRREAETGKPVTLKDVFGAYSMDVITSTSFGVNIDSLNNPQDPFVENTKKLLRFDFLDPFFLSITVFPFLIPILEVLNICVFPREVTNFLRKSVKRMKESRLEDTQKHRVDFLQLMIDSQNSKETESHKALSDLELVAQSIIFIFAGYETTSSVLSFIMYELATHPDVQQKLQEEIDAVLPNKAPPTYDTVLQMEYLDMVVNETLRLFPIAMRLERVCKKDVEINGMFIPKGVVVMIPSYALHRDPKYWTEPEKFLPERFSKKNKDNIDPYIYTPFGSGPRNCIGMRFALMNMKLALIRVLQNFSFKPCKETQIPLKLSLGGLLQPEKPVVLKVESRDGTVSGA
Outline: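 20nM CYP3A4 + 25uM Luciferin-PPXE (=KM), 200mM KPO4; cpd 10 min RT; NADPH regen, 60 min RT; stop w/ detection buffer, 20 min; luminescence. Normalized to 57 uM ketoconazole.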

[7] = qHTS Assay for Lipid Storage Modulators (AID 1519; calls by dose curve); conditions: Drosophila S3 cells, BODIPY lipid droplet/cell ratio, laser cytometry, cells loaded with oleic acid; for activity change, negative = inhibition: at 57.5 µM (top of the series)
Outline: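 Cells seeded at 5,000 per well were treated with compounds over a concentration series and loaded with oleic acid (400 uM, as added). Lipid droplet fluorescence (488 nm excitation, 500-530 nm channel) was read by laser-scanning cytometry and normalized to 20 uM Triacsin C.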

[8] = target: Dual specificity protein kinase CLK4 (Homo sapiens) (UniProt Q9HAZ1); test: qHTS Assay for Inhibitors of CDC-like Kinase 4 (Kinase-Glo Assay) (AID 1770); conditions: recombinant Clk4, Kinase-Glo ATP depletion luminescence; series mostly up to 66.7 µM; further: nearly all actives have a fitted effect of over 65% in size; further: potency means the concentration at half of the fitted maximal effect
Chain of Dual specificity protein kinase CLK4 (Homo sapiens) (Q9HAZ1 whole entry, looked up): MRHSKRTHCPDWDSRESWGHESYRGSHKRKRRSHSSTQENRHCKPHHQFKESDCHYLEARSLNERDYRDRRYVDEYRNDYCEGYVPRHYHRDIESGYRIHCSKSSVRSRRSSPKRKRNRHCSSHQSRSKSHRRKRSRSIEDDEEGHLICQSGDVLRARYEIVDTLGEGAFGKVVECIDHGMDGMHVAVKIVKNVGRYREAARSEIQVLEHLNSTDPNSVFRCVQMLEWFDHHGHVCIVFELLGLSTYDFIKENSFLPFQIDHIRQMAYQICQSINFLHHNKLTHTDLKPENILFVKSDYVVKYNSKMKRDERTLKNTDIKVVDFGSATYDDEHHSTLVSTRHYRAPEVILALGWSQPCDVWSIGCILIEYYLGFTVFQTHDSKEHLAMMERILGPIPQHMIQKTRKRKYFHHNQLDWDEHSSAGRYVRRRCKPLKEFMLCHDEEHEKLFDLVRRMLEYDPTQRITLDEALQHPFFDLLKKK
Outline: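 Recombinant human Clk4 (25 nM) phosphorylated RS repeat peptide (100 uM) with 1 uM ATP in Tris pH 7.5/MgCl2/EGTA/DTT/Triton buffer for 4.5 h at room temperature. Residual ATP was quantified by Kinase-Glo luciferase luminescence.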

[9] = target: Dual specificity protein kinase CLK4 (Homo sapiens) (UniProt Q9HAZ1); test: qHTS Assay for Inhibitors of CDC-like Kinase 4 (ADP-Glo Assay) (AID 1771); conditions: recombinant CLK4, ADP-Glo luminescence; series mostly up to 80 µM; further: nearly all actives have a fitted effect of over 70% in size; further: potency means the concentration at half of the fitted maximal effect
Outline: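 Luminescence from ADP-Glo reports ADP produced by 25 nM Clk4 acting on 100 uM RS repeat peptide with 1 uM ATP over 1 hr at room temperature; residual ATP is depleted before ADP is converted to ATP for detection.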

[10] = target: Ubiquitin carboxyl-terminal hydrolase 1 (Homo sapiens) (UniProt O94782); test: Inhibitors of USP1/UAF1: Pilot qHTS (AID 504865); conditions: purified USP1/UAF1, Ub-rhodamine cleavage fluorescence; series mostly up to 54.9 µM;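 further: rhodamine fluorescence freed from ubiquitin-rhodamine substrate followed over time; top concentration of the series differs between compounds; on the % scale 0 is the no-effect control and ±100 the full control effect; nearly all actives have a fitted effect of over 35% in size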
Chain of Ubiquitin carboxyl-terminal hydrolase 1 (Homo sapiens) (O94782 whole entry, looked up): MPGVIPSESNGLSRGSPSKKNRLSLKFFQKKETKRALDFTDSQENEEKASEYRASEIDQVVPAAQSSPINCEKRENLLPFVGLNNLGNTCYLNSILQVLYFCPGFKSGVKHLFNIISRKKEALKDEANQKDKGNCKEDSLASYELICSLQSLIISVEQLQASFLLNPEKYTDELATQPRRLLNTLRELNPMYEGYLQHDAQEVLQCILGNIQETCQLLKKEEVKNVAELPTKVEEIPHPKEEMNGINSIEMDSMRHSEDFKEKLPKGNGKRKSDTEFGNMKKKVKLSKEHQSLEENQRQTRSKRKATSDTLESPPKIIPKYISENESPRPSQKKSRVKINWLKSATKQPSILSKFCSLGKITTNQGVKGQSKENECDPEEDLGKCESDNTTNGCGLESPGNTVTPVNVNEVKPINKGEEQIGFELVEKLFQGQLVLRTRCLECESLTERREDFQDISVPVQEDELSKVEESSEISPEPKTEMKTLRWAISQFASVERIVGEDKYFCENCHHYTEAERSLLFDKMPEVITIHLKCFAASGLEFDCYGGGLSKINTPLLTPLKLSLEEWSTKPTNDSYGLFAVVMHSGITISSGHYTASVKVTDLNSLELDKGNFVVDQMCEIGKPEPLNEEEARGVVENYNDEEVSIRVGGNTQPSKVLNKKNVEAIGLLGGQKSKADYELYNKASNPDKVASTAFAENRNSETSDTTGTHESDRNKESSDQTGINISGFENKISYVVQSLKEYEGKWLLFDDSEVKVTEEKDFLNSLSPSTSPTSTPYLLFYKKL
Outline: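 USP1/UAF1 complex (1nM) preincubated with compound 15 min at room temperature, then Ub-Rho substrate (150nM final) added. Fluorescence read kinetically at 480/540 nm, 6 reads every 60 seconds. Buffer: 50mM HEPES pH 7.8, 0.5mM EDTA, 0.1 mg/ml BSA, 1mM TCEP, 0.01% Tween-20.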

[11] = Primary qHTS for small molecule stabilizers of the endoplasmic reticulum resident proteome: Secreted ER Calcium Modulated Protein (SERCaMP) assay (AID 1508630); conditions: SH-SY5Y GLuc-SERCaMP (Gaussia luciferase released on ER calcium loss) secretion, thapsigargin, luminescence; series mostly up to 38.4 µM; further: on the % scale 0 is the no-effect control and ±100 the full control effect
Outline: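 GLuc-SERCaMP-expressing SH-SY5Y cells, pretreated 16 h with compound, are challenged with thapsigargin to empty ER calcium stores; after 4 h, coelenterazine is added directly to the medium and luminescence is imaged.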

[12] = AP1 Signaling Pathway (AID 357; active means well fitted curve in either direction with a large enough effect, not every such curve was filed as active;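 further: ME-180 reporter cells stimulated with EGF at its EC50 level; on the % scale 0 is the no-effect control and ±100 the full control effect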); conditions: ME-180 AP-1-bla reporter, EGF-induced, beta-lactamase ratio, 5 h; at 7.69 µM (top of the series) unless noted
Outline: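 A ratiometric CCF4 readout (405 nm excitation; 460 and 530 nm emission) quantified AP-1-driven beta-lactamase in ME-180 cells after 5 h with compound and EC50 EGF; AC50 values were derived for activators and inhibitors.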

[13] = NFAT Signaling Pathway (AID 444; active means well fitted curve in either direction with a large enough effect, not every such curve was filed as active;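 further: carbachol stimulus at about its EC50 of 1 µM final; on the % scale 0 is the no-effect control and ±100 the full control effect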); conditions: Jurkat NFAT-bla M1, carbachol, beta-lactamase ratio, 5 h; at 7.69 µM (top of the series) unless noted
Outline: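 Jurkat cells carrying an NFAT-driven β-lactamase reporter and co-transfected muscarinic M1 receptor were treated with compound plus carbachol (1 uM final, an EC50 level) for 5 h at 37 °C. CCF4 loading followed for 1 h at RT; 460/530 nm ratio gave %activity.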

[14] = Stat Signaling Pathway (AID 446; active means well fitted curve in either direction with a large enough effect, not every such curve was filed as active); conditions: ME-180 SIE beta-lactamase reporter, IL-6 stimulated, 5 h; at 7.69 µM (top of the series) unless noted
Outline: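 ME-180 SIE-bla cells; overnight plating; cpd + IL-6 40 pM, 5 h, 37 C; LiveBLAzer 2.5 h RT; 460/530 nm emission ratio. Normalized to 300 pM IL-6 and 125 nM JAK inhibitor controls.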

[15] = target: 3',5'-cyclic-AMP phosphodiesterase 4B (Homo sapiens) (UniProt Q07343); test: qHTS Assay for Inhibitors of PDE-IV (AID 607; active means well fitted activation curve with a large enough effect in the main read-out, with a control signal flat, not every such curve was filed as active; further: % of control where 0% means no effect); conditions: HEK293 ACTOne CNG channel cells, membrane potential fluorescence; series mostly up to 22.9 µM
Chain of 3',5'-cyclic-AMP phosphodiesterase 4B (Homo sapiens) (Q07343 whole entry, looked up): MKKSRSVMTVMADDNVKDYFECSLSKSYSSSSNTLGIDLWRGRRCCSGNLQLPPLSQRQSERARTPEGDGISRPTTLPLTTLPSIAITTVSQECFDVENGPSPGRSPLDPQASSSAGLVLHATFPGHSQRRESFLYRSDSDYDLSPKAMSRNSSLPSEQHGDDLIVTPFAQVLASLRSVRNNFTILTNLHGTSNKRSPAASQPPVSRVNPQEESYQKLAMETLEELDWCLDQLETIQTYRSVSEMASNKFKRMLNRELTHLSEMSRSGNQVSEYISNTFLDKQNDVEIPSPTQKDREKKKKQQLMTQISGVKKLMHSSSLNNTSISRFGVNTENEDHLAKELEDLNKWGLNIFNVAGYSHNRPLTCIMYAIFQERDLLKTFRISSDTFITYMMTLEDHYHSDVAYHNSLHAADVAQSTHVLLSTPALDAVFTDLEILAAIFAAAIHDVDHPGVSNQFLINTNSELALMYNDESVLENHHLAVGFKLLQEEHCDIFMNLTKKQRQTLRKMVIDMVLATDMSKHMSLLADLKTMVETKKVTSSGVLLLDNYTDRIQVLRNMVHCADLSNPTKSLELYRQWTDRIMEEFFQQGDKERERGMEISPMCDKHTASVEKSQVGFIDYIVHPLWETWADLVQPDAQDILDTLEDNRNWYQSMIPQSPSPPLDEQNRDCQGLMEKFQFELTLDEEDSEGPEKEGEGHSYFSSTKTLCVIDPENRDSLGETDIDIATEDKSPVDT
Outline: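 ACTOne HEK293 cells carry a modified cAMP-gated CNG channel and express endogenous PDE4; plated 1000 cells/well, compounds up to 22.9 uM final. Membrane-potential dye fluorescence (ex 535/em 590) was read; parental cells received 10 uM forskolin + 100 uM RO 20-1724.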

[16] = target: Cytochrome P450 3A4 (Homo sapiens) (UniProt P08684); test: qHTS Assay for Inhibitors and Substrates of Cytochrome P450 3A4 (AID 884); conditions: recombinant CYP3A4, Luciferin-PPXE luminescence; series mostly up to 57.1 µM; further: potency means the concentration at half of the fitted maximal effect; nearly all actives have a fitted effect of over 50% in size
Outline: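 20 nM human CYP3A4 with 25 uM Luciferin-PPXE (at KM) in 200 mM KPO4, preincubated 10 min with compound; NADPH regeneration started a 60 min RT reaction. Luciferin detected by luminescence, normalized to 57 uM ketoconazole as full inhibition.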

[17] = target: Cytochrome P450 2C19 (Homo sapiens) (UniProt P33261); test: qHTS Assay for Inhibitors and Substrates of Cytochrome P450 2C19 (AID 899); conditions: recombinant CYP2C19, luciferin-H EGE luminescence; series mostly up to 57.1 µM; further: potency means the concentration at half of the fitted maximal effect; nearly all actives have a fitted effect of over 60% in size
Chain of Cytochrome P450 2C19 (Homo sapiens) (P33261 whole entry, looked up): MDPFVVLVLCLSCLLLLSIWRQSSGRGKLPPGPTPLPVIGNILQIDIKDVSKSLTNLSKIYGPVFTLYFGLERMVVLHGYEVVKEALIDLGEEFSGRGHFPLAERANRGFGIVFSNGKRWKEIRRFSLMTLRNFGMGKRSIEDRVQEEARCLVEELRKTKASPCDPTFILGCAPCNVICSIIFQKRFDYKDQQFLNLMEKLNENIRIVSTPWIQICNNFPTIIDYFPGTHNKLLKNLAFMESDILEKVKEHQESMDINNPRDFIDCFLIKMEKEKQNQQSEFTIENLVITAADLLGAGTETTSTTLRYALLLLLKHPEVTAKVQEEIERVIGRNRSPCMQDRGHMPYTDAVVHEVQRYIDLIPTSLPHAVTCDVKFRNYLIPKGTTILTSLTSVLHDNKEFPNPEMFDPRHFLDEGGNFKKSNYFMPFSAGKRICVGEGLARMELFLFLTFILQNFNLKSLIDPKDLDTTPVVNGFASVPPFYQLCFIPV
Outline: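 In 50mM KPO4, the reaction held 5nM enzyme and KM-level (10uM) Luciferin-H EGE; it ran 60 min at 37C after NADPH regeneration and a 10 min compound preincubation. Luminescence values were scaled to 57uM ketoconazole as complete inhibition.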

[18] = target: Dual specificity protein kinase CLK4 (Homo sapiens) (UniProt Q9HAZ1); test: qHTS Assay for Inhibitors of CDC-like Kinase 4 (ADP-FP Assay) (AID 1795); conditions: Transcreener ADP fluorescence polarization; series mostly up to 50 µM; further: on the % scale 0 is the no-effect control and ±100 the full control effect; nearly all actives have a fitted effect of over 60% in size
Outline: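 Recombinant human Clk4 (6.25 nM) phosphorylated RS repeat peptide (100 uM) with 1 uM ATP in Tris pH 7.5/MgCl2/EGTA/DTT/Triton buffer for one hour. ADP was quantified by Transcreener competitive fluorescence polarization against an ADP calibration curve.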

[19] = measured here: cell count channel max response
[20] = measured here: lipid channel max response

SMILES | Potency [1] | Potency [2] | Potency [3] | Potency [4] | outcome [5] | Potency [6] | activity change, negative = inhibition [7] | max response [7, 19] [%] | max response [7, 20] [%] | Potency [8] | Potency [9] | Potency [10] | Potency [11] | activity change, negative = inhibition [12] | activity change, negative = inhibition [13] | activity, negative = inhibition [14] | Potency [15] | Potency [16] | Potency [17] | Potency [18]
O=c1cnc2cnc(Nc3ccccc3)nc2n1Cc1cccs1 | > 11.4 µM (inactive) | 1 µM (active) | > 9.22 µM (inactive) | > 46 µM (inactive) | inactive | inactive | 1.01% (inactive) | 12.8 | 12.5 | 1.41 µM (active) | 2 µM (active) | inactive | inactive |  |  |  |  |  |  | 
COc1cccc(-c2cncnc2N(C)Cc2ccco2)c1 | > 11.4 µM (inactive) | 10 µM (active) | > 46 µM (inactive) | > 46 µM (inactive) | inactive |  | 6.72% (inactive) | 38 | 41.1 | inactive |  | inactive | inactive | -8.71% (inactive) | -25.9% (inactive) | 7.72% (inactive) | inactive | 2.51 µM (active) | 7.94 µM (active) | inactive
Cc1cnc(CNc2cc(-c3cccc(NS(C)(=O)=O)c3)ncn2)cn1 | > 11.4 µM (inactive) |  | > 46 µM (inactive) | > 46 µM (inactive) | inactive |  | 5.3% (inactive) | 37.3 | 40.2 | 25.1 µM (active) | 15.8 µM (active) | inactive | inactive | 20.7% (inactive) | -0.447% (inactive) | -0.385% (inactive) | inactive |  |  | 
c1csc(CNc2ccnc(-c3ccoc3)n2)c1 | > 11.4 µM (inactive) | 1 µM (active) | > 46 µM (inactive) | > 46 µM (inactive) | inactive | inactive | 5% (inactive) | 21.1 | 20.9 | inactive |  | inactive | inactive | 8.64% (inactive) | -0.203% (inactive) | 10.3% (inactive) |  | 7.94 µM (active) |  | inactive
CN(C)C(=O)c1ccc(-c2cncnc2NC2CCNCC2)cc1 | > 11.4 µM (inactive) |  | > 46 µM (inactive) | > 46 µM (inactive) | inactive |  | 3.5% (inactive) | 11.8 | 12.7 | inactive | inactive | inactive | inactive | 7.68% (inactive) | 9.18% (inactive) | 15.4% (inactive) | inactive |  |  | 
COc1ccccc1-c1cncnc1NCCNC(C)=O |  | inactive |  | > 46 µM (inactive) | inactive | inactive | 0.0705% (inactive) | 19.9 | 19 | inactive | inactive | inactive | inactive | -8.57% (inactive) | 1.19% (inactive) | 2.82% (inactive) | inactive | 2 µM (active) |  | 

From PubChem BioAssay (NCATS)
